Test results taken from PubChem BioAssay AID1159580 (chemical genetic matrix, 2015).
Out of some 5,500 compounds screened, about 2,000 (36%) were called active. Not shown: some 18% with an inconclusive outcome. Some of the results follow. Values without a mark were called inactive. Rule as the data show it: active = normalized growth mostly below about 0.91 (no sharp cut-off); inconclusive = no clear call, values can overlap the other calls; inactive = mostly above about 0.92.

Assay: chemical genetic growth profiling, strain panel (AID 1159580);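 also: tested at 20 µM; growth read once vehicle control cultures reached saturation at 30 °C; 1 = growth at the plate median or of vehicle wells; lower values mean less growth of the strain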
Details: S. cerevisiae deletion strains, growth OD
[1] = locus YDL101C, strain DUN1, active compounds read low
[2] = locus YHR030C, strain SLT2, active compounds read low
[3] = locus YDR150W, strain NUM1, active compounds read low
[4] = locus YGR078C, strain PAC10, active compounds read low
[5] = locus YPL055C, strain LGE1, active compounds read low

Work on `OC(CSc1ccccc1)CN1CCN(c2nc(-c3ccccc3)ns2)CC1` (stereo not drawn) yielded a normalized growth (locus YAR019C, strain CDC15, active compounds read low) of 0.991, a normalized growth (locus YBL105C, strain PKC1, active compounds read low) of 0.977 and a normalized growth (locus YBR135W, strain CKS1, active compounds read low) of 0.993. The normalized growth (locus YBR136W, strain MEC1, active compounds read low) was 0.977, the normalized growth (locus YBR160W, strain CDC28, active compounds read low) was 0.982 and the normalized growth (locus YDL017W, strain CDC7, active compounds read low) was 0.989. For the same molecule, the normalized growth (locus YDL028C, strain MPS1, active compounds read low) was 0.99, the normalized growth [1] was 0.98 and the normalized growth (locus YDL108W, strain KIN28, active compounds read low) was 0.99. It also gave a normalized growth (locus YDL132W, strain cdc53, active compounds read low) of 0.996, a normalized growth (locus YDL214C, strain PRR2, active compounds read low) of 0.932 and a normalized growth (locus YDR052C, strain DBF4, active compounds read low) of 0.981. It also gave a normalized growth (locus YDR054C, strain cdc34, active compounds read low) of 0.977, a normalized growth (locus YDR226W, strain ADK1, active compounds read low) of 0.989 and a normalized growth (locus YDR477W, strain SNF1, active compounds read low) of 0.931. The normalized growth (locus YER123W, strain YCK3, active compounds read low) was 0.908, the normalized growth (locus YER133W, strain GLC7, active compounds read low) was 0.941 and the normalized growth (locus YFL009W, strain cdc4, active compounds read low) was 0.987. For the same molecule, the normalized growth (locus YFL029C, strain CAK1, active compounds read low) was 0.983, the normalized growth (locus YFR003C, strain YPI1, active compounds read low) was 0.989 and the normalized growth (locus YFR019W, strain FAB1, active compounds read low) was 0.93. The normalized growth (locus YFR028C, strain CDC14, active compounds read low) was 0.984, the normalized growth (locus YGR040W, strain KSS1, active compounds read low) was 0.915 and the normalized growth (locus YGR052W, strain FMP48, active compounds read low) was 0.993. It also gave a normalized growth (locus YGR092W, strain DBF2, active compounds read low) of 0.935, a normalized growth [2] of 0.941 and a normalized growth (locus YHR079C, strain IRE1, active compounds read low) of 0.962. It also gave a normalized growth (locus YHR082C, strain KSP1, active compounds read low) of 0.983, a normalized growth (locus YHR205W, strain SCH9, active compounds read low) of 0.921 and a normalized growth (locus YIL147C, strain SLN1, active compounds read low) of 0.987. The normalized growth (locus YJL095W, strain BCK1, active compounds read low) was 0.947, the normalized growth (locus YJL128C, strain PBS2, active compounds read low) was 0.945 and the normalized growth (locus YJL157C, strain FAR1, active compounds read low) was 0.915. For the same molecule, the normalized growth (locus YJR016C, strain ILV3, active compounds read low) was 0.982, the normalized growth (locus YJR066W, strain TOR1 (second series), active compounds read low) was 0.888 and the normalized growth (locus YJR066W, strain TOR1, active compounds read low) was 1.01. For the same molecule, the normalized growth (locus YKL048C, strain ELM1, active compounds read low) was 0.954, the normalized growth (locus YKL067W, strain YNK1, active compounds read low) was 0.943 and the normalized growth (locus YKL101W, strain HSL1, active compounds read low) was 0.927. The normalized growth (locus YKL193C, strain SDS22, active compounds read low) was 0.987, the normalized growth (locus YKL203C, strain TOR2, active compounds read low) was 0.989 and the normalized growth (locus YLR113W, strain HOG1, active compounds read low) was 0.847 (active). The normalized growth (locus YLR133W, strain CKI1, active compounds read low) was 0.935, the normalized growth (locus YLR403W, strain SFP1, active compounds read low) was 0.9 and the normalized growth (locus YML070W, strain DAK1, active compounds read low) was 0.9. The normalized growth (locus YMR001C, strain CDC5, active compounds read low) was 0.983, the normalized growth (locus YMR205C, strain PFK2 (second series), active compounds read low) was 0.944 and the normalized growth (locus YMR277W, strain FCP1, active compounds read low) was 0.991. For the same molecule, the normalized growth (locus YNL006W, strain LST8, active compounds read low) was 0.997, the normalized growth (locus YNL020C, strain ARK1, active compounds read low) was 0.935 and the normalized growth (locus YNL161W, strain CBK1, active compounds read low) was 0.98. The normalized growth (locus YNL183C, strain NPR1, active compounds read low) was 0.972, the normalized growth (locus YNL207W, strain RIO2, active compounds read low) was 0.987 and the normalized growth (locus YNL222W, strain SSU72, active compounds read low) was 0.991. The normalized growth (locus YNL307C, strain MCK1 (second series), active compounds read low) was 0.927, the normalized growth (locus YOL078W, strain AVO1, active compounds read low) was 0.98 and the normalized growth (locus YOL136C, strain PFK27, active compounds read low) was 0.903. The normalized growth (locus YOR061W, strain CKA2, active compounds read low) was 0.936, the normalized growth (locus YOR119C, strain RIO1, active compounds read low) was 0.994 and the normalized growth (locus YOR231W, strain MKK1, active compounds read low) was 0.882. It also gave a normalized growth (locus YOR329C, strain SCD5, active compounds read low) of 0.982, a normalized growth (locus YPL031C, strain PHO85, active compounds read low) of 0.952 and a normalized growth (locus YPL153C, strain RAD53, active compounds read low) of 0.937. For the same molecule, the normalized growth (locus YPL204W, strain HRR25, active compounds read low) was 0.932, the normalized growth (locus YPL209C, strain IPL1, active compounds read low) was 0.981 and the normalized growth (locus YPL256C, strain CLN2, active compounds read low) was 0.889. It also gave a normalized growth (locus YPR025C, strain CCL1, active compounds read low) of 0.987, a normalized growth (locus YPR106W, strain ISR1, active compounds read low) of 0.976 and a normalized growth (locus YPR111W, strain DBF20, active compounds read low) of 0.961. For the same molecule, the normalized growth (strain NNK1, active compounds read low) was 0.973 and the normalized growth (strain TSCII, active compounds read low) was 0.984.

For `COc1ccccc1N1CCN(CC(O)COc2cccc3ccccc23)CC1` (stereo not drawn), the normalized growth (locus YAL040C, strain CLN3, active compounds read low) was 0.993, the normalized growth (locus YCL061C, strain MRC1 (second series), active compounds read low) was 0.992 and the normalized growth [3] was 0.998. It also gave a normalized growth (locus YDR363W, strain ESC2, active compounds read low) of 0.965, a normalized growth (locus YER002W, strain NOP16, active compounds read low) of 1.02 and a normalized growth [4] of 0.978. It also gave a normalized growth (locus YNL175C, strain NOP13, active compounds read low) of 1.01, a normalized growth (locus YNL197C, strain WHI3, active compounds read low) of 1.04 and a normalized growth (locus YNL224C, strain SQS1, active compounds read low) of 0.99. The normalized growth (locus YOR083W, strain WHI5 (second series), active compounds read low) was 1.02 and the normalized growth [5] was 0.976.

With `OC(CSc1ccccc1)CN1CCN(c2ccc(C(F)(F)F)cn2)CC1` (stereo not drawn) the normalized growth (locus YAL013W, strain DEP1, active compounds read low) was 1.01, the normalized growth (locus YBR229C, strain ROT2, active compounds read low) was 1 and the normalized growth [1] was 1.01. The normalized growth (locus YDL134C, strain PPH21, active compounds read low) was 0.185 (active), the normalized growth [3] was 0.87 and the normalized growth (locus YEL061C, strain CIN8, active compounds read low) was 0.657 (active). For the same molecule, the normalized growth [4] was 1, the normalized growth [2] was 0.203 (active) and the normalized growth (locus YHR087W, strain rtc3, active compounds read low) was 0.994. For the same molecule, the normalized growth (locus YJR043C, strain POL32, active compounds read low) was 0.991, the normalized growth (locus YJR075W, strain HOC1, active compounds read low) was 1 and the normalized growth (locus YLR039C, strain RIC1, active compounds read low) was 0.591 (active). The normalized growth (locus YLR058C, strain SHM2 (second series), active compounds read low) was 1.01, the normalized growth (locus YLR085C, strain ARP6, active compounds read low) was 0.387 (active) and the normalized growth (locus YLR262C, strain YPT6, active compounds read low) was 0.468 (active). The normalized growth (locus YML094W, strain GIM5, active compounds read low) was 0.686 (active), the normalized growth (locus YMR219W, strain ESC1, active compounds read low) was 1 and the normalized growth (locus YMR263W, strain SAP30, active compounds read low) was 0.966. The normalized growth (locus YMR307W, strain GAS1, active compounds read low) was 0.698, the normalized growth (locus YNL153C, strain GIM3, active compounds read low) was 1.03 and the normalized growth (locus YNL298W, strain CLA4 (second series), active compounds read low) was 0.601 (active). For the same molecule, the normalized growth (locus YNL322C, strain KRE1, active compounds read low) was 1.01, the normalized growth (locus YNR030W, strain Alg12, active compounds read low) was 0.668 (active) and the normalized growth [5] was 0.898. The normalized growth (locus YPL241C, strain CIN2, active compounds read low) was 0.763 (active) and the normalized growth (locus YPR135W, strain CTF4, active compounds read low) was 0.442 (active).
